# Test results reported in publication PMC5540273 (PLoS ONE, 2017).
# Values joined by “and” are separate entries in the source; they are usually repeats but may differ in a detail not shown here. Equal entries are not always repeated. Where two headings read alike, the source gives them in different places.
# Assays:
# PKN1 = conditions: n = 1
# PKN2 = conditions: concentration: 1 μM, replicates: in singlicate; n = 1
# PLK1 = conditions: n = 1
# PLK2 = conditions: concentration: 1 μM, replicates: in singlicate; n = 1
# PLK3 = conditions: concentration: 1 μM, replicates: in singlicate; n = 1
# PLK4 = conditions: n = 1
# PRKCD = conditions: concentration: 1 μM, replicates: in singlicate; n = 1
# PRKCE = conditions: n = 1
# PRKCH = conditions: n = 1
# PRKCI = conditions: n = 1
# PRKCQ = conditions: n = 1
# PRKD1 = conditions: concentration: 1 μM, replicates: in singlicate; n = 1
# PRKD2 = conditions: n = 1
# PRKD3 = conditions: n = 1
# PRKG1 = conditions: n = 1
# PRKG2 = conditions: n = 1
# PRKR = tested on: T1, PRKR; conditions: n = 1
# T1 construct: gene EIF2AK2
# PRKX = conditions: n = 1
# PRP4 = conditions: n = 1
# PYK2 = tested on: T2, PYK2; conditions: n = 1
# T2 construct: gene PTK2B
# [1] = concentration: 1 μM, replicates: in singlicate
# [2] = concentration: 1 μM,replicates: in singlicate, 1 µM
# 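Further: KINOMEscan kinase panel screen.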
smiles,measurement,setting,value
COc1ccc2nc(-c3cccc(C)n3)nc(Nc3ccncc3)c2c1 [GSK204919],%Inh,PKN1; [1],3%
same,%Inh,PKN2,0%
same,%Inh,PLK1; [1],0%
same,%Inh,PLK2,0%
same,%Inh,PLK3,0%
same,%Inh,PLK4; [1],0%
same,%Inh,PRKCD,0%
same,%Inh,PRKCE; [1],0%
same,%Inh,PRKCH; [1],30%
same,%Inh,PRKCI; [1],31%
same,%Inh,PRKCQ; [1],44%
same,%Inh,PRKD1,92.4%
same,%Inh,PRKD2; [1],98.8%
same,%Inh,PRKD3; [1],100%
same,%Inh,PRKG1; [1],8%
same,%Inh,PRKG2; [1],0%
same,%Inh,PRKR; [1],0%
same,%Inh,PRKX; [1],7%
same,%Inh,PRP4; [1],8%
same,%Inh,PYK2; [1],9%
CN(C)CCN(C)C(=O)c1cc(-c2ccncc2)c(-c2ccc(Cl)c(O)c2)o1.Cl.Cl [SB-710397],%Inh,PKN1; [1],17%
same,%Inh,PKN2,0%
same,%Inh,PLK1; [1],8%
same,%Inh,PLK2,0%
same,%Inh,PLK3,0%
same,%Inh,PLK4; [1],0%
same,%Inh,PRKCD,0%
same,%Inh,PRKCE; [1],47%
same,%Inh,PRKCH; [1],22%
same,%Inh,PRKCI; [1],33%
same,%Inh,PRKCQ; [1],3%
same,%Inh,PRKD1,0%
same,%Inh,PRKD2; [1],57%
same,%Inh,PRKD3; [1],12%
same,%Inh,PRKG1; [1],0%
same,%Inh,PRKG2; [1],0%
same,%Inh,PRKR; [1],0%
same,%Inh,PRKX; [1],0%
same,%Inh,PRP4; [1],60%
same,%Inh,PYK2; [1],12%
Cc1c(O)cccc1Nc1ccnc2ccc(C(F)(F)F)cc12.Cl [GW466413],%Inh,PKN1; [1],0%
same,%Inh,PKN2,0%
same,%Inh,PLK1; [1],0%
same,%Inh,PLK2,0%
same,%Inh,PLK3,0%
same,%Inh,PLK4; [1],0%
same,%Inh,PRKCD,0%
same,%Inh,PRKCE; [1],0%
same,%Inh,PRKCH; [1],28%
same,%Inh,PRKCI; [1],0%
same,%Inh,PRKCQ; [1],0%
same,%Inh,PRKD1,0%
same,%Inh,PRKD2; [1],0%
same,%Inh,PRKD3; [1],0%
same,%Inh,PRKG1; [1],5%
same,%Inh,PRKG2; [1],0%
same,%Inh,PRKR; [1],0%
same,%Inh,PRKX; [1],0%
same,%Inh,PRP4; [1],4%
same,%Inh,PYK2; [1],0%
COc1cc(Nc2nccc(N3CCC(NC(=O)Nc4cc(C)ccc4C)C3)n2)cc(OC)c1OC (stereo not shown) [GSK1379762],%Inh,PKN1; [1],41%
same,%Inh,PKN2,0%
same,%Inh,PLK1; [1],0%
same,%Inh,PLK2,0%
same,%Inh,PLK3,0%
same,%Inh,PLK4; [1],28%
same,%Inh,PRKCD,0%
same,%Inh,PRKCE; [1],0%
same,%Inh,PRKCH; [1],7%
same,%Inh,PRKCI; [1],33%
same,%Inh,PRKCQ; [1],0%
same,%Inh,PRKD1,0%
same,%Inh,PRKD2; [1],0%
same,%Inh,PRKD3; [1],37%
same,%Inh,PRKG1; [1],0%
same,%Inh,PRKG2; [1],0%
same,%Inh,PRKR; [1],0%
same,%Inh,PRKX; [1],41%
same,%Inh,PRP4; [1],43%
same,%Inh,PYK2; [1],3%
Cn1ccc2ncnc(Oc3cccc(C(=O)Nc4ccccc4)c3)c21,%Inh,PKN1; [1],0%
same,%Inh,PKN2,0%
same,%Inh,PLK1; [1],0%
same,%Inh,PLK2,0%
same,%Inh,PLK3,0%
same,%Inh,PLK4; [1],2%
same,%Inh,PRKCD,2%
same,%Inh,PRKCE; [1],0%
same,%Inh,PRKCH; [1],0%
same,%Inh,PRKCI; [1],0%
same,%Inh,PRKCQ; [1],0%
same,%Inh,PRKD1,0%
same,%Inh,PRKD2; [1],9%
same,%Inh,PRKD3; [1],0%
same,%Inh,PRKG1; [1],3%
same,%Inh,PRKG2; [1],0%
same,%Inh,PRKR; [1],0%
same,%Inh,PRKX; [1],0%
same,%Inh,PRP4; [1],5%
same,%Inh,PYK2; [1],0%
CSc1nn2c(=O)cc(N3CCOCC3)nc2n1Cc1cccc(C(F)(F)F)c1C [GSK2363608],%Inh,PKN1; [2],14% and 0%
same,%Inh,PKN2,0%
same,%Inh,PLK1; [2],25% and 8%
same,%Inh,PLK2,0%
same,%Inh,PLK3,0%
same,%Inh,PLK4; [2],11% and 0%
same,%Inh,PRKCD,0%
same,%Inh,PRKCE; [2],18% and 0%
same,%Inh,PRKCH; [2],20% and 0%
same,%Inh,PRKCI; [2],13% and 18%
same,%Inh,PRKCQ; [2],0% and 66%
same,%Inh,PRKD1,0%
same,%Inh,PRKD2; [2],7% and 4%
same,%Inh,PRKD3; [2],21% and 0%
same,%Inh,PRKG1; [2],39% and 1%
same,%Inh,PRKG2; [2],16% and 0%
same,%Inh,PRKR; [2],5% and 0%
same,%Inh,PRKX; [2],36% and 0%
same,%Inh,PRP4; [2],32% and 12%
same,%Inh,PYK2; [2],0% and 17%
CCCc1ccc(S(=O)(=O)NC2CCN(c3ccnc(Nc4ccc(F)cc4)n3)C2)cc1 (stereo not shown) [GSK1379715],%Inh,PKN1; [1],7%
same,%Inh,PKN2,0%
same,%Inh,PLK1; [1],0%
same,%Inh,PLK2,0%
same,%Inh,PLK3,0%
same,%Inh,PLK4; [1],0%
same,%Inh,PRKCD,0%
same,%Inh,PRKCE; [1],17%
same,%Inh,PRKCH; [1],11%
same,%Inh,PRKCI; [1],0%
same,%Inh,PRKCQ; [1],27%
same,%Inh,PRKD1,1%
same,%Inh,PRKD2; [1],0%
same,%Inh,PRKD3; [1],0%
same,%Inh,PRKG1; [1],0%
same,%Inh,PRKG2; [1],0%
same,%Inh,PRKR; [1],0%
same,%Inh,PRKX; [1],1%
same,%Inh,PRP4; [1],20%
same,%Inh,PYK2; [1],0%
O=C1NC(=O)C(N2CCc3ccccc32)=C1c1ccccc1Cl [SB-373598],%Inh,PKN1; [1],0%
same,%Inh,PKN2,13%
same,%Inh,PLK1; [1],14%
same,%Inh,PLK2,0%
same,%Inh,PLK3,0%
same,%Inh,PLK4; [1],12%
same,%Inh,PRKCD,19%
same,%Inh,PRKCE; [1],3%
same,%Inh,PRKCH; [1],30%
same,%Inh,PRKCI; [1],0%
same,%Inh,PRKCQ; [1],7%
same,%Inh,PRKD1,12%
same,%Inh,PRKD2; [1],3%
same,%Inh,PRKD3; [1],0%
same,%Inh,PRKG1; [1],36%
same,%Inh,PRKG2; [1],12%
same,%Inh,PRKR; [1],5%
same,%Inh,PRKX; [1],12%
same,%Inh,PRP4; [1],0%
same,%Inh,PYK2; [1],0%
CS(=O)(=O)c1ccc(-c2nc3n(c2-c2ccncc2)CCC3)cc1 [SKF-105942],%Inh,PKN1; [1],8%
same,%Inh,PKN2,0%
same,%Inh,PLK1; [1],0%
same,%Inh,PLK2,22%
same,%Inh,PLK3,0%
same,%Inh,PLK4; [1],11%
same,%Inh,PRKCD,0%
same,%Inh,PRKCE; [1],18%
same,%Inh,PRKCH; [1],1%
same,%Inh,PRKCI; [1],2%
same,%Inh,PRKCQ; [1],0%
same,%Inh,PRKD1,3%
same,%Inh,PRKD2; [1],0%
same,%Inh,PRKD3; [1],0%
same,%Inh,PRKG1; [1],0%
same,%Inh,PRKG2; [1],5%
same,%Inh,PRKR; [1],0%
same,%Inh,PRKX; [1],2%
same,%Inh,PRP4; [1],11%
same,%Inh,PYK2; [1],0%
Cc1cccc(-c2nc(-c3ccc(S(C)(=O)=O)cc3)sc2-c2ccnc(NCCc3ccccc3)c2)c1,%Inh,PKN1; [1],6%
same,%Inh,PKN2,13%
same,%Inh,PLK1; [1],0%
same,%Inh,PLK2,5%
same,%Inh,PLK3,0%
same,%Inh,PLK4; [1],7%
same,%Inh,PRKCD,8%
same,%Inh,PRKCE; [1],0%
same,%Inh,PRKCH; [1],14%
same,%Inh,PRKCI; [1],6%
same,%Inh,PRKCQ; [1],26%
same,%Inh,PRKD1,1%
same,%Inh,PRKD2; [1],0%
same,%Inh,PRKD3; [1],0%
same,%Inh,PRKG1; [1],20%
same,%Inh,PRKG2; [1],20%
same,%Inh,PRKR; [1],0%
same,%Inh,PRKX; [1],0%
same,%Inh,PRP4; [1],9%
same,%Inh,PYK2; [1],4%
Cc1ccccc1-n1cnc2c(N)ncnc21 [SKF-97510],%Inh,PKN1; [1],0%
same,%Inh,PKN2,0%
same,%Inh,PLK1; [1],0%
same,%Inh,PLK2,0%
same,%Inh,PLK3,0%
same,%Inh,PLK4; [1],0%
same,%Inh,PRKCD,0%
same,%Inh,PRKCE; [1],0%
same,%Inh,PRKCH; [1],0%
same,%Inh,PRKCI; [1],0%
same,%Inh,PRKCQ; [1],0%
same,%Inh,PRKD1,0%
same,%Inh,PRKD2; [1],0%
same,%Inh,PRKD3; [1],4%
same,%Inh,PRKG1; [1],0%
same,%Inh,PRKG2; [1],0%
same,%Inh,PRKR; [1],0%
same,%Inh,PRKX; [1],0%
same,%Inh,PRP4; [1],0%
same,%Inh,PYK2; [1],0%
